Laboratory results published in ChEMBL document CHEMBL4513216, “Probing the Open Global Health Chemical Diversity Library for Multistage-Active Starting Points for Next-Generation Antimalarials” (ACS Infect Dis, 2020).
Hit rate of the full screen: of about 68,000 compounds, about 2,700 (4%) showed an effect of 50% or more. The list comes from a sample in which strong results are over-represented; it also holds similar structures and randomly drawn compounds.

The compounds below were run on Plasmodium berghei (assay: Screen against P. berghei liver stage (PbLuc), transformed with Luciferase, at 2uM). Conditions: tested at 2 uM.
Type: functional, HepG2

Structure (SMILES) | INHIBITION
CC(C)=CCN1C[C@@H]2CC[C@H]1CN(C(=O)c1ccc3c(c1)OCO3)C2 | 34.98%
Cc1ccsc1CN(CCN(C)C)C(=O)C1=NNC(=O)CC1 | -1.87%
CCOc1cncc(N2CCN(c3ccccc3O)CC2)n1 | 22.75%
COc1ccc(CCC(=O)N(C(C)C)C2CCOCC2)cc1 | 20.76%
COc1ccc(C)cc1NC(=O)Cn1nc(C)c(C#N)c1N | 5.32%
O=C(NCc1nnc2n1CCC2)N(Cc1ccco1)C1CC1 | 17.52%
CCc1ocnc1C(=O)N1CCCC1c1noc(C2CC2)n1 (configuration not stated) | 43.85%
Cc1cccc(CN2CCc3onc(CN(C)C)c3C2)n1 | 26.77%
CCc1ncc(-c2cn(CCSc3ncn[nH]3)nn2)cn1 | -5.87%
CS(=O)(=O)N1C[C@H]2CC[C@@H](C1)N(C(=O)CCc1n[nH]c3c1CCCC3)C2 | -4.58%
CSc1ccc(NCC(=O)NCC2CC2)cc1F | 55.66%
COc1cccc(C2c3c(n[nH]c3C)N=C3COC(=O)C32)c1O (configuration not stated) | 63.46%
CCc1noc(CS(=O)(=O)Cc2ccccc2Cl)n1 | 61.32%
COCC1CN(CC2CC2)Cc2nn(C)cc21 (configuration not stated) | 30.38%
CN1C[C@@H](NC(=O)C(C)(C)C)C[C@H]1C(=O)NCc1ncc[nH]1 | 67.85%
Cc1cc2nc(CO[C@H]3CN(C4CCN(C)CC4)C[C@H]3F)[nH]c2cc1C | 50.7%
COC(=O)c1cccc(C(=O)NCc2ccco2)n1 | -15.05%
CCOC(=O)c1coc(N2CCN(Cc3ccc(C)cc3)C(=O)C2)n1 | 33.9%
CCCc1noc(C2CCN(C(=O)C3CCCO3)CC2)n1 (configuration not stated) | 15.58%
COc1ccc2[nH]cc(-c3ccnc(NC4CCCC4)n3)c2c1 | -4.95%
Cn1cccc1C(=O)NC(C)(C(N)=O)c1cccc(C(F)(F)F)c1 (configuration not stated) | -23.95%
CC(c1nnc(-c2cccs2)o1)N1CCc2cncnc2C1 (configuration not stated) | -9.5%
Cc1cnc(N)c(C(=O)C2CCN(C(=O)c3cnc(C)nc3C)CC2)c1 | 69.08%

Structure (SMILES) | INHIBITION
Cc1cc(C)nc(N2CCC(c3ccnc(N(C)C)n3)CC2)n1 | -42.91%
OCC(CO)Nc1nc(C(F)F)nc2ccccc12 | -11.32%
Cc1ncsc1CCN(C)C(=O)CN1CC2(CCCC2)CC1=O | 52.3%
Cc1nc(C(NS(=O)(=O)N(C)C)c2ccccc2F)no1 (configuration not stated) | -1.56%
c1csc(-c2nc(CN3CCOC(Cn4cncn4)C3)cs2)c1 (configuration not stated) | 66.97%
Cc1cnc(N)c(C(=O)C2CCN(C(=O)C3CCC3)CC2)c1 | 61.16%
CNc1cc(N2CCCC2CNCc2cnc(C)s2)ncn1 (configuration not stated) | 47.3%
COc1cc(C(C)NCc2ncccc2C)ccc1SC(F)F (configuration not stated) | -48.24%
Cc1ccccc1CNC(=O)CN1CCN(Cc2nccn2C)CC1 | -34.45%
CSCCC(=O)N1CCN(CC(O)C(C)(C)C)CC1 (configuration not stated) | 32.1%
Cc1cc(C)c2c(N3CCC(C(=O)N4CCCC4)CC3)ncnc2n1 | 36.74%
CC[C@H](C)[C@H](NC(=O)Cc1csc(-c2cccc(Cl)c2)n1)C(=O)O | 13.05%
N#Cc1nc(COc2ccc3c(c2)OCO3)oc1NC1CCCCC1 | 66.74%
COc1cccc(COCC(=O)N2CCCC(c3ccn[nH]3)C2)c1 (configuration not stated) | 14.97%
NC(=O)COc1ccc(CNCc2ccc(F)c(F)c2)cc1 | -52.95%
O=C(Cc1ccccn1)N1CCn2cc(Cn3cncn3)nc2C1 | -33.15%
Cc1nc(Nc2ccccn2)cc(N2CCN(S(C)(=O)=O)CC2)n1 | 18.99%
Cn1ccnc1CN1CCN(CC(=O)NCc2ccccc2F)CC1 | 26.09%
Cc1csc(C2CCCN(C(=O)Cn3ccccc3=O)C2)n1 (configuration not stated) | 42.29%
NC1CCCCN(Cc2cc(-c3ccccc3OC(F)(F)F)no2)C1 (configuration not stated) | 28.63%
O=C(Cn1cccnc1=O)NCc1cccnc1OCC(F)(F)F | 3.95%
Cc1ncncc1C(=O)N1CCCN(Cc2ncc(Cl)n2C)CC1 | -16.3%
COC1COC2(CCN(Cc3ccc4ccccc4n3)CC2)C1 (configuration not stated) | -0.18%

Structure (SMILES) | INHIBITION
Cc1cccc(C(=O)N2CCN(C)CC2)c1NC(=O)c1ccncc1 | 29.22%
CCCNC(=O)c1cc2c(c3ccccc3n2C)n1C(=O)N(C)C | -15.3%
Cc1cc(CN(C)C2CCCN(c3cccnn3)C2)on1 (configuration not stated) | 13.35%
COc1ccc(OCc2cc(C(=O)N3CCOCC3)n[nH]2)c(Cl)c1 | 15.05%
CCn1ccnc1CN(C)c1nc(-c2ccc(Cl)cc2)nc2c1CNC2 | 5.28%
CN1C(=O)C2(CCN(CCO)C2)c2ccccc21 (configuration not stated) | 59.33%
CN(CCn1ccnc1-c1ccccn1)S(C)(=O)=O | 35.52%
COc1cccc(C2CCN(c3ccc4cc[nH]c4n3)C2)c1OC (configuration not stated) | 87.17%
CCC(C)n1cnc(S(=O)(=O)N(Cc2cccnc2)C(C)C)c1 (configuration not stated) | 59.03%
Cn1cncc1-c1nnc([C@H]2CCN(CC(C)(C)C)C2)o1 | -23.78%
Cc1csc(C(=O)NCCN2CCC(c3cccs3)CC2)c1 | 18.23%
Cn1ncc2c1NC(=O)CC2c1ccc(O)cc1 (configuration not stated) | 16.01%
COc1ccc(CCNC(=O)C2CCOC2)c(Cl)c1 (configuration not stated) | -7.69%
N#Cc1ccc(C(=O)N2CC[C@H]3[C@@H]2CCC(=O)N3c2cccnc2)cc1 | -11.44%
O=C(CN1CC(n2cccn2)C1)NCCc1c[nH]c2ccccc12 | 25.74%
CC(=O)N1CCO[C@@H]2CN(S(=O)(=O)c3cccnc3)C[C@@H]2C1 | -37.03%
Cc1cnc(N2CCC3(CCCN3C(=O)c3ccco3)CC2)nc1 | 26.01%
Cc1cncc(CN2CC[C@@](O)(CNC(=O)c3c[nH]cn3)[C@H](O)C2)c1 | 19.36%
COCCOCC(=O)NC1CCN(c2ccccn2)CC1 | -1.01%
CCc1ccc(CN(C)c2cc(COC)nc3ccnn23)cc1 | 14.96%
O=S1(=O)CCCN1Cc1coc(-c2ccc(C(F)(F)F)cc2)n1 | 1.8%
